From PubChem BioAssay (Tox21)
Results filed as inconclusive are left out. Where a call stands in place of a potency, no number is given. A number with no mark means an inactive call. Activity calls are given as the source filed them. Calls follow the shape of the dose curve; as a rule, active = well fitted inhibition curve with a large enough effect in the signal ratio in the repeat runs (not every such curve was filed as active); inconclusive = weak or mixed curves; inactive = flat fitted curve, though single readings scatter; the % refers to the signal ratio.

biological target: Progesterone receptor (Homo sapiens) (UniProt P06401); test: qHTS assay to identify small molecule antagonists of the progesterone receptor (PR) signaling pathway (AID 1346795); details: PR-UAS-bla HEK293T, beta-lactamase FRET ratio, 16 h; series mostly up to 92.4 µM
Sequence (P06401 whole entry, looked up): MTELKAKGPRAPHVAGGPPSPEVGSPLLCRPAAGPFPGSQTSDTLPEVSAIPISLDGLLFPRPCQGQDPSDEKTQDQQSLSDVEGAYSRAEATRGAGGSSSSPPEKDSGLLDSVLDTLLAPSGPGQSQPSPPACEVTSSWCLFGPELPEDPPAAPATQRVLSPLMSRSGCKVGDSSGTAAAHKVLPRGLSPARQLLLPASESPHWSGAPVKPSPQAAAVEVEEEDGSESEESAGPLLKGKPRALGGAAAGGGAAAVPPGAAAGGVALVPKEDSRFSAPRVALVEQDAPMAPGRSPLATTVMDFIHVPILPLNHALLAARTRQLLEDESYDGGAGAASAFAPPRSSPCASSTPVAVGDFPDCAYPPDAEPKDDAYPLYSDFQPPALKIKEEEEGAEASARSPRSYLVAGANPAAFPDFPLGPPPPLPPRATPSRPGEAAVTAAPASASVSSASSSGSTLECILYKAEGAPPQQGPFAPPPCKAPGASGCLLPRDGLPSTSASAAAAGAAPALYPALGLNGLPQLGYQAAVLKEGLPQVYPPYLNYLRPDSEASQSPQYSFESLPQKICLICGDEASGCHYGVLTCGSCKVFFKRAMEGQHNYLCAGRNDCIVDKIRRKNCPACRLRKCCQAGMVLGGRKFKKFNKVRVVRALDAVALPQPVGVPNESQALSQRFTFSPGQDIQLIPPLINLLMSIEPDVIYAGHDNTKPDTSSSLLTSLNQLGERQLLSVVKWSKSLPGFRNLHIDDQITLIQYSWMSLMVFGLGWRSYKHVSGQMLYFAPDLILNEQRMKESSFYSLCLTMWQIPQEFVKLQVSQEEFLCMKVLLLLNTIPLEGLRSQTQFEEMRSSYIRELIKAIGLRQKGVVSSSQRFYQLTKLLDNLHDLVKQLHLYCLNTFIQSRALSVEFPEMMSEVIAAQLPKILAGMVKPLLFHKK
From the text: National Center for Advancing Translational Sciences [NCATS]
NIH Chemical Genomics Center [NCGC]
U.S. Environmental Protection Agency [EPA]
National Institutes of Environmental Health Sciences [NIEHS]
National Toxicology Program [NTP]
U.S. Food and Drug Administration [FDA]
Progesterone receptor (PR), a nuclear hormone receptor, plays an important role in development, metabolic homeostasis and reproduction. […] Endocrine disrupting chemicals (EDCs) and their interactions with steroid hormone receptors like PR causes disruption of normal endocrine function. To identify the compounds that inhibit PR signaling, a PR-UAS-bla GripTite cell line i.e. PR-UAS-bla HEK293T (Invitrogen, Carlsbad, CA, USA) containing a beta-lactamase reporter gene under the control of an Upstream Activator Sequence (UAS) was used to screen Tox21 10K compound library.
Tox21 Assay Protocol Summary:
PR-UAS-bla HEK293T cells were dispensed at 3,000 cells/4 uL of assay medium containing 2% charcoal stripped FBS per well into black wall/clear-bottom 1536-well plates using a Multidrop Combi (ThermoFisher Scientific, Waltham, MA) dispenser. After the assay plates were incubated at a 37C and 5% CO2 for 6 hr, 23 nL of compounds dissolved in DMSO, positive controls or DMSO only was transferred to the assay plate by a Pintool station (Kalypsys, San Diego, CA), followed by addition of 1 uL (1nM as final concentration) of Promegestone (R5020) in assay medium using a BioRAPTR FRD (Flying Reagent Dispenser, Aurora Discovery, San Diego, CA). The plates were incubated at 37C and 5% CO2 for 16 hr. Then 1 uL of LiveBLAzer B/G FRET substrate was added using a FRD. After the plates were incubated at room temperature for 2 hours, fluorescence intensity was measured by an Envision plate reader (PerkinElmer, Shelton, CT).
Potency is read from the fitted curve at half-maximal effect.

Structure (SMILES) | Potency | activity change, negative = inhibition
CC(=O)/C(C)=C/C1C(C)=CCCC1(C)C (stereo not given) | inactive | –
CN(C)C/C=C(/c1ccc(Br)cc1)c1cccnc1 | inactive | –
COCCO | inactive | –
C=C(C)C(=O)OCCN(C)C | inactive | –
C=C(C)C(=O)OCCOc1ccccc1 | inactive | –
CC(=O)OCCc1ccccc1 | inactive | –
Oc1ccc(Cc2ccccc2)cc1 | 22.5 µM (active) | –
CC(C)(C)c1ccc(S)cc1 | inactive | –
OC(CCN1CCCCC1)(c1ccccc1)C1CCCCC1 (stereo not given) | inactive | –
Cc1ncsc1CCO | inactive | –
CN(C)CC[C@@H](c1ccc(Br)cc1)c1ccccn1 | inactive | –
NCc1ccccc1 | inactive | –
CC(C)CC=O | inactive | –
COc1ccc([C@@H]2Sc3ccccc3N(CCN(C)C)C(=O)[C@@H]2OC(C)=O)cc1 | inactive | –
COc1ccc(C(C)=O)cc1 | inactive | –
CCCCCCCCCO | inactive | –
NC(N)=N/N=C/c1c(Cl)cccc1Cl | inactive | –
O=C(CCN1CCN2CCCC2C1)N1c2ccccc2Sc2ccc(Cl)cc21 (stereo not given) | – | -10.4% [at 18.9 µM]
Cc1ccc(O)c([C@H](CCN(C(C)C)C(C)C)c2ccccc2)c1 | inactive | –
CCOC(=O)CC(C)C | inactive | –

Structure (SMILES) | Potency | activity change, negative = inhibition
C=CCCCCCC | inactive | –
CCCCOC(=O)c1ccccc1C(=O)OCC(CC)CCCC (stereo not given) | 48.6 µM (active) | –
Oc1ccc(Sc2ccc(O)cc2)cc1 | 18.1 µM (active) | –
C[C@@H](C1=C(CCN(C)C)Cc2ccccc21)c1ccccn1 | inactive | –
CC(O)C1CCCCC1 (stereo not given) | inactive | –
O=C1CCCCCO1 | inactive | –
CC[C@]12CCCN3CCc4c(n(c5ccccc45)C(=O)C1)[C@@H]32 | 13.3 µM (active) | –
CCCC[C@H]1CN(CC2CCOCC2)C(=O)OC12CCN(C1(C)CCN(C(=O)c3c(C)ncnc3C)CC1)CC2 | inactive | –
O=C(NS(=O)(=O)/C=C/c1cccs1)c1ccc(F)cc1Br | inactive | –
O=C(CC(=O)c1ccccc1)c1ccccc1 | 65.7 µM (active) | –
CCCCOC(O)CC (stereo not given) | inactive | –
Cc1ccccn1 | inactive | –
COc1ccc(OC)c(OC)c1 | inactive | –
O=C(Nc1ccccc1)OCC(CN1CCCCC1)OC(=O)Nc1ccccc1 (stereo not given) | 23.7 µM (active) | –
CCCCCCOC(=O)CCC | inactive | –
O=C(O)C1CCC(C(=O)O)CC1 (stereo not given) | inactive | –
Cc1ccccc1N=Nc1ccc(N=Nc2c(O)ccc3ccccc23)c(C)c1 | inactive | –
S=C(S)NCCNC(=S)S | inactive | –
FC(F)(F)C(F)(F)C(F)(F)C(F)(F)C(F)(F)C(F)(F)CCI | inactive | –
O=c1c2ccccc2nnn1CCl | inactive | –
